Reference: PubChem BioAssay AID624330 (Southern Research Specialized Biocontainment Screening …, 2012)
Among all 340,000 compounds or so, about 2,100 (0.62%) were called active.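 The calls were made as follows: active = first-screen hits whose inhibition reached a set limit at any dose in the follow-up dose series; inconclusive = inhibition above the set first-screen limit but never retested; inactive = the rest.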 Not all results are given here. Results with a measured potency or affinity are listed apart.

These compounds were tested against Rac GTPase-activating protein 1 (Homo sapiens) (UniProt Q9H0H5) (assay: blockers of MgcRacGAP-driven Rac1 GTP hydrolysis – biochemical, ADP Hunter fluorescence, primary and confirmatory, confirmation (AID 624330;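 also: fluorescence reports GDP produced by GAP-driven GTP hydrolysis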)). Details: MgcRacGAP-stimulated Rac1 GTP hydrolysis, at 30 µM, active compounds read high, GST-tagged Rac1 F28L mutant substrate.
Rac GTPase-activating protein 1 (Homo sapiens), sequence (Q9H0H5 whole entry, looked up): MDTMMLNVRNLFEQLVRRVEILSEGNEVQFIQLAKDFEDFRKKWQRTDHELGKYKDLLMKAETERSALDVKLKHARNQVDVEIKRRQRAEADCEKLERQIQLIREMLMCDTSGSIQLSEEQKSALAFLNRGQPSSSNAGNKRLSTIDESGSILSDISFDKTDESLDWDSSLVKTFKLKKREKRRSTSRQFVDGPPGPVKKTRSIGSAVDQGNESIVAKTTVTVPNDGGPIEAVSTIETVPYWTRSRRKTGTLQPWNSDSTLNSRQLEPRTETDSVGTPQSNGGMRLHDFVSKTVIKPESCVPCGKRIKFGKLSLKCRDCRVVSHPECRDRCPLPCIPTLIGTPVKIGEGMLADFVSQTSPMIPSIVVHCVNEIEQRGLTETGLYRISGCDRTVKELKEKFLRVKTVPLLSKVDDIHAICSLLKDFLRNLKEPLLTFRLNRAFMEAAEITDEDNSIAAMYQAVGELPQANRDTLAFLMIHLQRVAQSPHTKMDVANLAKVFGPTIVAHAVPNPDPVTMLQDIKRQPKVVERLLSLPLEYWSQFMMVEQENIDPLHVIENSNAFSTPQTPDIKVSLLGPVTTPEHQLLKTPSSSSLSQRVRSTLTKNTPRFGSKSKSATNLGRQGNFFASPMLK

inhibition, inactive:
COc1ccc(CN(CCc2ccccc2)Cc2ccccc2)cc1OC 28.5%
O=C(O)CSc1nnc(SCc2cccc3ccccc23)s1 4.86%
CCN(CC)C(=O)CSc1nc2c(sc(=S)n2CC)c(=O)n1-c1ccccc1 2.69%
Cc1ccc(N2C(=O)NC3(CCCCC3)C2=O)cc1 8.08%
COc1ccc(N2C(=O)NC(=O)C2=O)cc1 6.21%
COC(=O)[C@@]12CCCN1[C@H](c1ccc(-c3ccc(Cl)c(Cl)c3)cc1)[C@H]1C(=O)N(C)C(=O)[C@H]12 -9.75%
CN1CCN(CCC(=O)Nc2ccc(F)c(F)c2)CC1 2.01%
CC(=O)c1ccc(N2CCN(C(C)C(=O)Nc3ccc4c(c3)OCCO4)CC2)cc1 (stereo not given) -0.86%
CC(C(=O)Nc1ccc2c(c1)OCO2)N1CCC(N2CCCCC2)CC1 (stereo not given) 26%
O=C(CN1CCc2ccccc2C1)Nc1ccccc1Cl 9.11%
O=C(CN1CCc2ccccc2C1)Nc1ccccc1F 8.8%
Cc1ccc(NC(=O)C(C)N2CCCC2)cc1Cl (stereo not given) 13.2%
Cc1cnc(NC(=O)[C@H](C)N2C(=O)C3CCCCC3C2=O)s1 (stereo not given in full) 1.01%
Cc1cnc(NC(=O)C(C)N2C(=O)C3CC=CCC3C2=O)s1 (stereo not given) 5.83%
Cc1cccc(-c2nc(C#N)c(N3CCC(C)CC3)o2)c1 -3.59%
COc1ccccc1/C=N/NC(=O)CC(=O)Nc1ccc(Cl)c(Cl)c1 3.66%
Cc1ccc(S(=O)(=O)NCCC(=O)N2CCN(Cc3ccccc3)CC2)cc1 -1.47%
Cc1ccc(C(=O)OCC(=O)NCc2cccs2)c(C)c1 6.37%
Cc1ccc(Oc2ccccc2NC(=O)CSCC(=O)Nc2cc(C)on2)cc1 3.22%
COc1ccc(NC(=O)NN2CCN(C)CC2)cc1 2.87%
CN1CCN(CCNC(=O)Nc2ccccc2C(F)(F)F)CC1 -0.21%
CN1CCN(CC(=O)Nc2ccccc2C(F)(F)F)CC1 28.9%
COc1ccc(S(=O)(=O)N2CCN(C(C)C(=O)Nc3ccc(C(C)C)cc3)CC2)cc1 (stereo not given) 5.24%
CC1Cc2ccccc2N1C(=O)CSc1nc2ccccc2s1 (stereo not given) 11.8%
CC(C)=NNC(=O)CN1C(=O)NC2NC(=O)NC21 (stereo not given) 6.56%
CC1(C)C2CCC(CN)C1C2 (stereo not given) 5.66%
Cc1nnc2sc(SCC(=O)Nc3cccc(Cl)c3)nn2c1=O 5.95%
COCC(C)n1c(C)cc(C(=O)CSc2nnnn2-c2ccc(O)cc2)c1C (stereo not given) 6.49%
COc1cc(/C=C2\NC(=S)N(C)C2=O)ccc1OCc1ccccc1F -3.41%
Cc1cc(/C=C2\NC(=S)N(C)C2=O)ccc1N1CCCC1 22.4%
O=C(NN=Cc1ccccc1C(=O)O)c1ccc(NS(=O)(=O)c2cccs2)cc1 5.61%
O=C(Cn1ccccc1=O)Nc1ccc(Cl)c(S(=O)(=O)N2CCCCC2)c1 1.69%
NC(=O)c1cc(-c2csc(-c3cccnc3)n2)ccc1O 18.7%
Fc1ccc(-c2csc(-c3cccnc3)n2)cc1F 7.05%
c1ccc(-c2csc(-c3cccnc3)n2)cc1 9.56%
Fc1ccccc1-c1csc(-c2cccnc2)n1 -4.78%
COc1ccc(NC(=O)Nc2cccc3c2O[C@H](CN(C)S(=O)(=O)c2c(C)noc2C)[C@@H](C)CN([C@H](C)CO)C3=O)cc1 6.8%
Fc1ccc(-n2cnnn2)c(F)c1 3.22%
CCCOc1ccc(C(=O)Nc2ccc(N3CCN(C(=O)c4ccco4)CC3)cc2)cc1 3.27%
CCC(C)[C@H](NC(=O)[C@@H]1Cc2ccccc2CN1)C(=O)Nc1ccc2c(c1)OCO2 (stereo not given in full) -13.9%
COc1cccc(NC(=O)CN(C)C(C)C(=O)Nc2ccc(S(=O)(=O)N3CCCC3)cc2)c1 (stereo not given) -2.38%
COc1cccc(/C=C/C(=O)OCC(=O)Nc2cc(S(=O)(=O)N3CCOCC3)ccc2C)c1 2.2%
CCN(CC)c1ccc(S(=O)(=O)N2CCOCC2)cc1NC(=O)COC(=O)/C=C/c1ccccc1 -3.02%
COc1cc(/C=C/C(=O)OCC(=O)Nc2ccc(C)c(S(=O)(=O)N3CCCCC3)c2)ccc1O 13.2%
COc1cccc(/C=C/C(=O)OCC(=O)Nc2ccc(S(=O)(=O)N3CCCC3)cc2)c1 1.91%
COc1cc(/C=C/C(=O)OCC(=O)Nc2cc(S(=O)(=O)N3CCCC3)ccc2Cl)cc(OC)c1OC -3.8%
CCN(CC(=O)Nc1cccc(S(=O)(=O)N2CCCC2)c1)CC(=O)Nc1ccccc1OC 2.96%
CCN(CC)c1ccc(S(=O)(=O)N2CCOCC2)cc1NC(=O)COC(=O)/C=C/c1ccc(C)o1 2.13%
C=CCn1c(C(C)C)nc2ccccc21 4.59%
O=C1CN(C(=O)COC(=O)CCc2ccccc2O)c2ccccc2N1 1.54%
N#CC1(N2CCN(C(=O)c3ccccc3)CC2)CCCCC1 8.68%
Clc1ccc(N2CCN(c3ncnc4c3oc3ccccc34)CC2)cc1 -2.02%
CCC(=O)Nc1cccc(C(=O)OCc2cccc([N+](=O)[O-])c2)c1 5.63%
Cc1cc(C(=O)Nc2c(C)n(C)n(-c3ccccc3)c2=O)on1 11.2%
O=C(c1ccc(F)cc1F)N1CCN(S(=O)(=O)c2ccc3c(c2)OCCO3)CC1 7.11%
COc1cc2cnc(CCO[C@H]3CCCCO3)cc2cc1OC 7.49%
COc1ccc(NC(=O)Cc2ccsc2)cc1S(=O)(=O)N1CCOCC1 -4.48%
Cc1ccc(-c2onc3ccc(C4OCCO4)cc23)cc1 12.2%
CSc1ccccc1NC(=O)NCCCl -4.18%
CCCN1CCN(CCCNC(=O)C(CC)n2nc(C)n3c(cc4occc43)c2=O)CC1 (stereo not given) 10.2%
